# Test results from PubChem BioAssay (NCATS).
# A number with no mark means an inactive call. Inconclusive results are not listed. Where a call stands in place of a potency, no number is given. Activity calls are given as the source filed them. Unless noted, calls come from the whole dose curve; as a rule, active = well fitted curve in the direction sought with a large enough effect; inconclusive = small, poorly fitted or top-dose-only effect, or another doubt; inactive = no such curve, though single readings can be large; an effect the other way counts as inactive or inconclusive.
# Assays:
# [1] = molecular target: Cytochrome P450 1A2 (Homo sapiens) (UniProt P05177); test: p450-cyp1a2 (AID 410; calls by dose curve; note: potency is the fitted concentration of half-maximal effect)
# Method in brief: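 20nM CYP1A2 with 100uM Luciferin-ME (at Km) in 100mM KPO4; compound preincubated 10 min, NADPH regeneration added, 60 min at room temperature. Luciferin quantified by luminescence after detection reagent; normalized to 57 uM furafylline.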
# [2] = molecular target: Glucocorticoid receptor (Homo sapiens) (UniProt P04150); test: GR-GFP Redistribution (AID 450;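 active = compounds whose dose series gives a full or clear partial fitted curve of increased nuclear translocation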; note: potency is the fitted concentration of half-maximal effect); details: U2OS GR-GFP nuclear translocation, laser cytometry, 2 h
# [3] = molecular target: Glucocorticoid receptor (Homo sapiens) (UniProt P04150); test: GR-EFC Redistribution (AID 451; calls by dose curve; note: potency is the fitted concentration of half-maximal effect); details: CHO-K1 GR-EFC translocation, beta-gal luminescence, 2 h
# Method in brief: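 CHO-K1 cells expressing nuclear EA and GR-ED fragments of b-gal; compounds titrated up to 46 uM final, 2 h at 37 C. GR nuclear translocation read as complemented b-gal luminescence after 1 h RT detection.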
# [4] = molecular target: Mitogen-activated protein kinase 10 (Mus musculus) (UniProt Q61831); test: JNK3 AlphaScreen Assay (AID 530; active = well fitted curve in either direction with a large enough effect, not every such curve was filed as active;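 note: kinase came from lysate of stimulated human HepG2 cells; signal reports phosphorylation of biotinylated GST-cJun 1-79 at Ser73 with 10 µM ATP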)
# Method in brief: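 Pre-activated (IL-1β/TNFα) JNK3 in HepG2 lysates phosphorylates biotin-GST-cJun(1-79), 10 uM ATP; anti-phospho-cJun(Ser73) AlphaScreen read at room temperature, pH 7.6 Tris buffer. Compounds pre-incubated 15 min as titrations.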
# [5] = molecular target: Cytochrome P450 2C9 (Homo sapiens) (UniProt P11712); test: qHTS Assay for Inhibitors and Substrates of Cytochrome P450 2C9 (AID 883); note: potency is the fitted concentration of half-maximal effect; nearly all actives have a fitted effect of over 60% in size
# Method in brief: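 Signal: luciferase luminescence reporting luciferin produced by CYP2C9. Conditions: 10nM enzyme, Luciferin-H 100uM at KM, 25mM KPO4, 37C, 60 min NADPH-driven reaction. Reference: 57uM sulphaphenazole as 100% inhibition.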
# [6] = molecular target: Cytochrome P450 3A4 (Homo sapiens) (UniProt P08684); test: qHTS Assay for Inhibitors and Substrates of Cytochrome P450 3A4 (AID 884); note: potency is the fitted concentration of half-maximal effect; nearly all actives have a fitted effect of over 50% in size
# Method in brief: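 20 nM human CYP3A4 with 25 uM Luciferin-PPXE (at KM) in 200 mM KPO4, preincubated 10 min with compound; NADPH regeneration started a 60 min RT reaction. Luciferin detected by luminescence, normalized to 57 uM ketoconazole as full inhibition.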
# [7] = molecular target: Cytochrome P450 3A4 (Homo sapiens) (UniProt P08684); test: qHTS Assay for Activators of Cytochrome P450 3A4 (AID 885); note: nearly all actives have a fitted effect of over 65% in size
# Method in brief: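 Steps: enzyme/substrate mix dispensed; compound added, 10 min RT; NADPH regeneration solution added, 60 min RT; luciferin detection buffer stops reaction; 20 min later luminescence measured.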
# [8] = molecular target: Cytochrome P450 2C19 (Homo sapiens) (UniProt P33261); test: qHTS Assay for Inhibitors and Substrates of Cytochrome P450 2C19 (AID 899); note: potency is the fitted concentration of half-maximal effect; nearly all actives have a fitted effect of over 60% in size
# Method in brief: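 Signal comes from luciferase acting on luciferin released by CYP2C19-mediated hydroxylation of Luciferin-H EGE, 10uM (KM). Assay mix: 5nM enzyme, 50mM KPO4; 60 min at 37C with NADPH regeneration. Data normalized against 57uM ketoconazole.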
# [9] = molecular target: ATP-dependent 6-phosphofructokinase (Trypanosoma brucei brucei) (UniProt O15648); test: qHTS Assay to Find Inhibitors of T. brucei phosphofructokinase: hit validation (AID 492961);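 note: luminescence reports ADP formed as PFK phosphorylates fructose-6-phosphate with ATP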
# Method in brief: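 Inhibition of parasite PFK is measured as reduced ADP formation, quantified via luciferase after ATP depletion. Assay used 0.1 mM ATP, 0.5 mM F6P, 1.25 nM enzyme, 45 min incubation.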
# [10] = molecular target: Ubiquitin carboxyl-terminal hydrolase 1 (Homo sapiens) (UniProt O94782); test: Inhibitors of USP1/UAF1: Pilot qHTS (AID 504865);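 note: rhodamine fluorescence freed from ubiquitin-rhodamine substrate followed over time; top concentration of the series differs between compounds; nearly all actives have a fitted effect of over 35% in size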
# Method in brief: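 USP1/UAF1 complex (1nM) preincubated with compound 15 min at room temperature, then Ub-Rho substrate (150nM final) added. Fluorescence read kinetically at 480/540 nm, 6 reads every 60 seconds. Buffer: 50mM HEPES pH 7.8, 0.5mM EDTA, 0.1 mg/ml BSA, 1mM TCEP, 0.01% Tween-20.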
# [11] = molecular target: DNA dC->dU-editing enzyme APOBEC-3G (Homo sapiens) (UniProt Q9HC16); test: qHTS for inhibitors of Vif-A3G interactions: Validation (AID 588379)
# Method in brief: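 HeLa cells stably expressing Vif and A3G-eYFP, 700 cells/well, incubated overnight at 37 deg C, then exposed to compound overnight at 37 deg C. Inhibition of Vif-mediated degradation read as increased yellow fluorescence (Ex 488/Em 500-530) by laser-scanning cytometry.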
# [12] = molecular target: Luciferin 4-monooxygenase (Photinus pyralis) (UniProt P08659); test: Biochemical firefly luciferase enzyme assay for NPC (AID 624030);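 note: purified P. pyralis luciferase at 10 nM with luciferin and ATP substrate; nearly all actives have a fitted effect of over 70% in size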
# Method in brief: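 Purified P. pyralis luciferase at 10 nM in 50 mM Tris Acetate (final), luminescence read within 5 minutes of enzyme addition to compounds. Activity normalised to PTC124 versus DMSO; concentration-response curves classed by r2, magnitude and activity.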
# [13] = S16 Schwann cell viability assay (CellTiter-Glo assay) (AID 624031);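 note: native untransfected S16 rat Schwann cells; cellular ATP luminescence as a viability measure; nearly all actives have a fitted effect of over 70% in size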
# Method in brief: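 Concentration-effect curves come from CellTiter-Glo luminescence of S16 rat Schwann cells after 24 h compound exposure. Each reading was normalized to DMSO wells (0%) and wells without cells, and curves were ranked by r2 and response magnitude.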
# [14] = S16 Schwann cell PMP22 intronic element firefly luciferase assay (AID 624032); note: nearly all actives have a fitted effect of over 30% in size
# Method in brief: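 Rat S16 Schwann cells stably carrying firefly luciferase driven by a PMP22 intronic element, in 10% FBS, treated 24 h at 37 C. ONE-Glo luminescence normalized to PTC124 control and DMSO (0%); curves classed by r2, magnitude and activity.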
# [15] = P-glycoprotein substrates identified in KB-3-1 adenocarcinoma cell line, qHTS therapeutic library screen (AID 1346986); note: nearly all actives have a fitted effect of over 60% in size
# Method in brief: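 KB-3-1 parental and colchicine-selected P-gp-overexpressing KB-8-5-11 cells (colchicine omitted during assay), 500 cells/well, dosed in dose-response for 72 h at 37 °C; CellTiter-Glo luminescence. Cytotoxic: curve class -1.1 to -2.4, max response >50%, AC50 < 10 uM.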
# [16] = Primary qHTS for inhibitors of SARS-S pseudo-typed particle cell entry (AID 1479145; calls by dose curve; note: nearly all actives have a fitted effect of over 45% in size)
# [17] = Primary qHTS for Huh7 cytotoxicity: counterscreen for inhibitors of MERS-S pseudotyped particle cell entry (AID 1479147; calls by dose curve); details: outcome: dose series up to 57.1 µM unless noted
# [18] = Primary qHTS for inhibitors of MERS-S pseudo-typed particle cell entry (AID 1479149; calls by dose curve; note: nearly all actives have a fitted effect of over 60% in size)
# [19] = Cytotoxicity counterscreen for inhibitors of SARS-CoV-2 cell entry (AID 1645845; calls by dose curve; note: nearly all actives have a fitted effect of over 50% in size)
# Method in brief: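 HEK293-ACE2 cells (Expi293F stably expressing human ACE2) seeded overnight, then compound for 1 h plus 48 h at 37C. Viability as ATP content by luminescence; normalized to wells with cells and media-only wells.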
# [20] = Primary qHTS to identify inhibitors of SARS-CoV-2 cell entry (AID 1645846; calls by dose curve; note: nearly all actives have a fitted effect of over 45% in size); details: activity change, negative = inhibition: at 57.1 µM (top of the series) unless noted
# Method in brief: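 Luminescence readout (Bright-Glo luciferase) 48 h after pseudoparticle addition. HEK293-ACE2 cells, 1500/well; compound pre-incubation 1 h; Normalized to spike PP and bald PP.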
# [21] = Primary qHTS for inhibitors of nuclear receptor binding SET domain protein 2 (NSD2) in an isogenic RCH-ACV NSD2 p.E1099K mutant (9B) (AID 1645876); note: nearly all actives have a fitted effect of over 70% in size
# [22] = Primary qHTS for inhibitors of nuclear receptor binding SET domain protein 2 (NSD2) in an RCH-ACV wild type WT cells (2C) (AID 1645877); note: nearly all actives have a fitted effect of over 70% in size
# [23] = molecular target: Glutathione peroxidase 1 (Homo sapiens) (UniProt P07203); test: Primary qHTS Assay for Inhibitors of Recombinant Selenoprotein Glutathione Peroxidase 1 (GPX1) (AID 1845191); note: nearly all actives have a fitted effect of over 65% in size
# Method in brief: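 GR-coupled assay: compounds preincubated 30 min at room temperature with GPX1, then reaction started with CHP; final 10 nM GPX1, 1 mM GSH, 0.5 mM CHP, 0.5 mM NADPH, 100 nM GR, 0.01% BSA, pH 7.5 Tris buffer. NADPH fluorescence (340/450 nm) read at 0 and 15 min.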
# [24] = molecular target: Phospholipid hydroperoxide glutathione peroxidase GPX4 (Homo sapiens) (UniProt P36969); test: Primary qHTS Assay for Inhibitors of Recombinant Selenoprotein Glutathione Peroxidase 4 (GPX4) (AID 1845192); note: nearly all actives have a fitted effect of over 65% in size
# Method in brief: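 GR-coupled assay: recombinant GPX4 preincubated 30 min with compound at room temperature; final 200 nM GPX4, 1 mM GSH, 0.5 mM cumene hydroperoxide, 0.5 mM NADPH, 100 nM GR, 0.01% BSA, pH 7.5 Tris. NADPH fluorescence (340/450 nm) read at 0 and 15 min.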
# 3D7 = test: qHTS profiling for inhibitors of Plasmodium falciparum proliferation (AID 504749); note: nearly all actives have a fitted effect of over 60% in size; note: potency is the fitted concentration of half-maximal effect; details: P. falciparum in erythrocytes, SYBR Green DNA, 72 h; series mostly up to 28.7 µM
# Method in brief: (§1)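 P. falciparum-infected erythrocytes (0.3% parasitemia, 2.5% hematocrit) incubated with compound 72 h at 37 C, 5% CO2. Parasite DNA detected by SYBR Green after lysis, overnight at room temperature; normalised to 0.29 uM artemisinin and DMSO.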
# 7G8 = test: as above; details: P. falciparum in erythrocytes, SYBR Green DNA, 72 h; series mostly up to 28.7 µM
# Method in brief: as §1
# AS120 = test: as above; details: P. falciparum in erythrocytes, SYBR Green DNA, 72 h; series mostly up to 28.7 µM
# Method in brief: as §1
# C2A = test: as above; details: P. falciparum in erythrocytes, SYBR Green DNA, 72 h; series mostly up to 28.7 µM
# Method in brief: as §1
# CP191 = test: as above; details: P. falciparum in erythrocytes, SYBR Green DNA, 72 h; series mostly up to 28.7 µM
# Method in brief: as §1
# CP192 = test: as above; details: P. falciparum in erythrocytes, SYBR Green DNA, 72 h; series mostly up to 28.7 µM
# Method in brief: as §1
# CP237 = test: as above; details: P. falciparum in erythrocytes, SYBR Green DNA, 72 h; series mostly up to 28.7 µM
# Method in brief: as §1
# CP256 = test: as above; details: P. falciparum in erythrocytes, SYBR Green DNA, 72 h; series mostly up to 28.7 µM
# Method in brief: as §1
# CP262 = test: as above; details: P. falciparum in erythrocytes, SYBR Green DNA, 72 h; series mostly up to 28.7 µM
# Method in brief: as §1
# CP269 = test: as above; details: P. falciparum in erythrocytes, SYBR Green DNA, 72 h; series mostly up to 28.7 µM
# Method in brief: as §1
# CP297 = test: as above; details: P. falciparum in erythrocytes, SYBR Green DNA, 72 h; series mostly up to 28.7 µM
# Method in brief: as §1
# CP315 = test: as above; details: P. falciparum in erythrocytes, SYBR Green DNA, 72 h; series mostly up to 28.7 µM
# Method in brief: as §1
# Dd2 = test: as above; details: P. falciparum in erythrocytes, SYBR Green DNA, 72 h; series mostly up to 28.7 µM
# Method in brief: as §1
# GB4 = test: as above; details: P. falciparum in erythrocytes, SYBR Green DNA, 72 h; series mostly up to 28.7 µM
# Method in brief: as §1
# ICS = test: as above; details: P. falciparum in erythrocytes, SYBR Green DNA, 72 h; series mostly up to 28.7 µM
# Method in brief: as §1
# JCK = test: as above; details: P. falciparum in erythrocytes, SYBR Green DNA, 72 h; series mostly up to 28.7 µM
# Method in brief: as §1
# PC49 = test: as above; details: P. falciparum in erythrocytes, SYBR Green DNA, 72 h; series mostly up to 28.7 µM
# Method in brief: as §1
# TAB113 = test: as above; details: P. falciparum in erythrocytes, SYBR Green DNA, 72 h; series mostly up to 28.7 µM
# Method in brief: as §1
# TAB165 = test: as above; details: P. falciparum in erythrocytes, SYBR Green DNA, 72 h; series mostly up to 28.7 µM
# Method in brief: as §1
# W2 = test: as above; details: P. falciparum in erythrocytes, SYBR Green DNA, 72 h; series mostly up to 28.7 µM
# Method in brief: as §1
# Chain of Glucocorticoid receptor (Homo sapiens) (P04150 whole entry, looked up, the tested form may be a part): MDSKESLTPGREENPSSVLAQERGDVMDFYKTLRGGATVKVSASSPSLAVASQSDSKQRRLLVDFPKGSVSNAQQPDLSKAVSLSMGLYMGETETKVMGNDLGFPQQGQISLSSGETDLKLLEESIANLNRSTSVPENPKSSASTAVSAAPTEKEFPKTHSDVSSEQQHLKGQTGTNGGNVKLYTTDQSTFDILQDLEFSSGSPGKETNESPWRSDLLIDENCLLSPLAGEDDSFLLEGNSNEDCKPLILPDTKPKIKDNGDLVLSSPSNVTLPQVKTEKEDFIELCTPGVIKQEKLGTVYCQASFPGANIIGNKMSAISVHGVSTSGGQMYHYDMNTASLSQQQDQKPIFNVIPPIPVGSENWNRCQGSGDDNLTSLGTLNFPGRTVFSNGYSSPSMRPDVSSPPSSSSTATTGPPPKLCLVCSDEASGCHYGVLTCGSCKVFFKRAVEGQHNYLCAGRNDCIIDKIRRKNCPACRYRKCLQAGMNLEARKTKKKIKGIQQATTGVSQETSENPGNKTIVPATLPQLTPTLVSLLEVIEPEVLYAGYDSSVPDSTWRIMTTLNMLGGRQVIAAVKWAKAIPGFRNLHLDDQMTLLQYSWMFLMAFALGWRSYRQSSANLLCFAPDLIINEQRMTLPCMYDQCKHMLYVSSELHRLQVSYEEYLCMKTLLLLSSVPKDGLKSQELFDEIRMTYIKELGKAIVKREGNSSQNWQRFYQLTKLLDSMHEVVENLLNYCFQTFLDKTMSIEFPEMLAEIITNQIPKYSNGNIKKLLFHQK
# Chain of Cytochrome P450 3A4 (Homo sapiens) (P08684 whole entry, looked up): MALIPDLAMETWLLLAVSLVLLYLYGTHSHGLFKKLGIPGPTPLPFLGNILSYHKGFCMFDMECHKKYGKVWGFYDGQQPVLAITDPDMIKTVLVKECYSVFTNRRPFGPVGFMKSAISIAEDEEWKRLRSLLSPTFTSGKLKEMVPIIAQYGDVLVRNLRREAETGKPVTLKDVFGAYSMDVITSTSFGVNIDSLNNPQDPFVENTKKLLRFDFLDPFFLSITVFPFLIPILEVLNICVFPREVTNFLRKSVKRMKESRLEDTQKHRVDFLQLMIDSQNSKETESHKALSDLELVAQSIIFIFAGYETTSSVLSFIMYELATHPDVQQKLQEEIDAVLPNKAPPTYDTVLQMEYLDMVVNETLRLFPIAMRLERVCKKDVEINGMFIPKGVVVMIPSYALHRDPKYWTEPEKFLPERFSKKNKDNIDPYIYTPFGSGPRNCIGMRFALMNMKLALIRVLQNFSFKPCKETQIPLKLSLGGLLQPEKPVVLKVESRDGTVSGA
# Chain of Cytochrome P450 2C19 (Homo sapiens) (P33261 whole entry, looked up): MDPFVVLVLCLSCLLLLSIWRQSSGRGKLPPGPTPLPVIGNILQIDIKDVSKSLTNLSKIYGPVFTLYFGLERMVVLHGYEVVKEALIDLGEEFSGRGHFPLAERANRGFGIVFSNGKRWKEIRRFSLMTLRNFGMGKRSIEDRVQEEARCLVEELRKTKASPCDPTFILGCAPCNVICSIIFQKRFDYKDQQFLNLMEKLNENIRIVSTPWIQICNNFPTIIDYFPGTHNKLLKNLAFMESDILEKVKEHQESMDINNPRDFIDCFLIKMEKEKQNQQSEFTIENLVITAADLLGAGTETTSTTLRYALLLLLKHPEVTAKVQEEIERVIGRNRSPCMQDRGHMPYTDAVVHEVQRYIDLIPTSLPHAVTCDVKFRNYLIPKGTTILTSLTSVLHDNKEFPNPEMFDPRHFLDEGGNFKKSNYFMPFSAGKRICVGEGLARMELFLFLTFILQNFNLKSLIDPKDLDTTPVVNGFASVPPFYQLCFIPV
# Chain of Ubiquitin carboxyl-terminal hydrolase 1 (Homo sapiens) (O94782 whole entry, looked up): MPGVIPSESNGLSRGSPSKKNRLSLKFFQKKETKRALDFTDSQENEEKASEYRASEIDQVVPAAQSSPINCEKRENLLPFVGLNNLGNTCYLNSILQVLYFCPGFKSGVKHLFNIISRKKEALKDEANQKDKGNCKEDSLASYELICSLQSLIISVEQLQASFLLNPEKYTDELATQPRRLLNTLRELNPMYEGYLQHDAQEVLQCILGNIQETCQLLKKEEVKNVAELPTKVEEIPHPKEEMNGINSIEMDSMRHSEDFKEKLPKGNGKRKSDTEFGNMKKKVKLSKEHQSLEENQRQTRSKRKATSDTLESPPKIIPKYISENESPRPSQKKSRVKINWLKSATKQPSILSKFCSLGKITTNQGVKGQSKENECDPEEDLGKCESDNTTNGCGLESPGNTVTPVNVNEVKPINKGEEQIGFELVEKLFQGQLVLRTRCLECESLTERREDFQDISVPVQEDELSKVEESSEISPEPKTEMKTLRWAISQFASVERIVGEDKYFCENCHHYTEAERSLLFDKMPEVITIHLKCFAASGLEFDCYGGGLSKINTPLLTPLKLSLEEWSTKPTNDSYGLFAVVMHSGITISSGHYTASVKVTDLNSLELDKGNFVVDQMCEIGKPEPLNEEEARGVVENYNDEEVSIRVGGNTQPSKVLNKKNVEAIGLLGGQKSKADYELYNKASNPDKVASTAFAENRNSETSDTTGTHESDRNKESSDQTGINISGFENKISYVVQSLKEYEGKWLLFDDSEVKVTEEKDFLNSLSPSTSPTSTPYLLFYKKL
# Chain of DNA dC->dU-editing enzyme APOBEC-3G (Homo sapiens) (Q9HC16 whole entry, looked up): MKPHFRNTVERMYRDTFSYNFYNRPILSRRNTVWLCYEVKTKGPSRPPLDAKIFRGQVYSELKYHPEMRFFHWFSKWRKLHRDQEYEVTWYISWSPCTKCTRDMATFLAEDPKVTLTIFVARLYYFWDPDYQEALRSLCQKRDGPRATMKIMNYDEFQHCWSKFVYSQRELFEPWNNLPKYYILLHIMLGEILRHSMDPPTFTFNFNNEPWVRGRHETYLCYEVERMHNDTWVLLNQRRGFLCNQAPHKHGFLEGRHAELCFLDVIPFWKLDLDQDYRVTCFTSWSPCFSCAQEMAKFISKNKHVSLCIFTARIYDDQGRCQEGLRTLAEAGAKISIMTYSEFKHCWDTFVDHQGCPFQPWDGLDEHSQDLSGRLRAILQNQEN
# Chain of Phospholipid hydroperoxide glutathione peroxidase GPX4 (Homo sapiens) (P36969 whole entry, looked up): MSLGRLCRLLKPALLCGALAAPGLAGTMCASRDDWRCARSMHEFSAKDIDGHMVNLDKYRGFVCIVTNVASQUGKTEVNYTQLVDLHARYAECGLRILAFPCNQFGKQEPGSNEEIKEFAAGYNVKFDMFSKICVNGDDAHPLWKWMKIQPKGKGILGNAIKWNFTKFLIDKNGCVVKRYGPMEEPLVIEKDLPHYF
# Chain of Luciferin 4-monooxygenase (Photinus pyralis) (P08659 whole entry, looked up): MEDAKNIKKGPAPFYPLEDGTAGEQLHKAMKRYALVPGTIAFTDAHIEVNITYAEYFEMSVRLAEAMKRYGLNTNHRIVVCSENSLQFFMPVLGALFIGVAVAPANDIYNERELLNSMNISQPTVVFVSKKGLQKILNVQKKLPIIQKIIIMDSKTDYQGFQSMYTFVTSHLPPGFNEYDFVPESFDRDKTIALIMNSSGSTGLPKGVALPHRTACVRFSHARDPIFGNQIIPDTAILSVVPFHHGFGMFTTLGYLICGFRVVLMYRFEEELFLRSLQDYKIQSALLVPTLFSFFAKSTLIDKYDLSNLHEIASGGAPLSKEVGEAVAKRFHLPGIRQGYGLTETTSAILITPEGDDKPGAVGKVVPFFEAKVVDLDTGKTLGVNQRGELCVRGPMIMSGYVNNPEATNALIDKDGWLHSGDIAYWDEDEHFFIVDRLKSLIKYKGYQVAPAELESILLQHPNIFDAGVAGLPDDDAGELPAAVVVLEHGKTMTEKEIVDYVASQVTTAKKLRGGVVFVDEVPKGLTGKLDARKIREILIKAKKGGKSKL
# Chain of Glutathione peroxidase 1 (Homo sapiens) (P07203 whole entry, looked up): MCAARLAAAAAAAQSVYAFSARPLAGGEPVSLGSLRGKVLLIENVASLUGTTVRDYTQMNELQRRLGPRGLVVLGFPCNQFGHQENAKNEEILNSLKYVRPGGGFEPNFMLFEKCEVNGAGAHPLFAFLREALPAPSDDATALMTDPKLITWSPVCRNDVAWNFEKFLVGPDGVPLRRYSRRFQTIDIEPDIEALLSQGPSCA
# Chain of ATP-dependent 6-phosphofructokinase (Trypanosoma brucei brucei) (O15648 whole entry, looked up): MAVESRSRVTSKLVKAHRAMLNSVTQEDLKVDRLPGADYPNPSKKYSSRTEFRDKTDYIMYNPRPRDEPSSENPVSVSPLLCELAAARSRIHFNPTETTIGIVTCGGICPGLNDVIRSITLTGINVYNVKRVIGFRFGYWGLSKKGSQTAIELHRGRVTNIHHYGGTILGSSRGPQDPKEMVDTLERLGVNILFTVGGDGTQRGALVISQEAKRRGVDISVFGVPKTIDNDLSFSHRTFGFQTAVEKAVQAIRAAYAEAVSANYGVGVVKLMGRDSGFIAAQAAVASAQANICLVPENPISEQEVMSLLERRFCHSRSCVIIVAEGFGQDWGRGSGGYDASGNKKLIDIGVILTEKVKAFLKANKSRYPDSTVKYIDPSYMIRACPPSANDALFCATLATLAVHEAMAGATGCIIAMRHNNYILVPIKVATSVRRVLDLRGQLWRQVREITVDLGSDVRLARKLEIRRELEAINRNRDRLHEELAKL
# Chain of Cytochrome P450 1A2 (Homo sapiens) (P05177 whole entry, looked up): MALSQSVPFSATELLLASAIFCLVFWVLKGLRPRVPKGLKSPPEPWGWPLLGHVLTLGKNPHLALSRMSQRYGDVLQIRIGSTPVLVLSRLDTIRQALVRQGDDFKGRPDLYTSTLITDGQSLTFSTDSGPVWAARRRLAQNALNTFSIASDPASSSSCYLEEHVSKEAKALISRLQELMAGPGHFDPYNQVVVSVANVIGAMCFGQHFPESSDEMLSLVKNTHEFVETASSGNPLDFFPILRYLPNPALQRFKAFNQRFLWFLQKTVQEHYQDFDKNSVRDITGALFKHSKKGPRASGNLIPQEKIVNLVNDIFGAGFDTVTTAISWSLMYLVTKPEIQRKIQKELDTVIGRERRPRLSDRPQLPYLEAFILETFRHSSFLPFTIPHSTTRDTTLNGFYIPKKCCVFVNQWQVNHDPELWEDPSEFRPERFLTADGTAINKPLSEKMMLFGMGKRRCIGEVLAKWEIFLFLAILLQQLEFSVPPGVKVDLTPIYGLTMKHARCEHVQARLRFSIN
structure (smiles),measurement,setting,value
Cc1cccc([C@H](C)c2cnc[nH]2)c1C,Potency,[1],0.158 µM (active)
same,Potency,[2],> 46 µM
same,Potency,[3],> 46 µM
same,outcome,[4],inactive
same,Potency,[5],0.199 µM (active)
same,Potency,[6],0.158 µM (active)
same,Potency,[7],inactive
same,Potency,[8],5.01 µM (active)
same,Potency,[9],inactive
same,Potency,[10],inactive
same,Potency,[11],inactive
same,Potency,[12],inactive
same,Potency,[13],inactive
same,Potency,[14],inactive
same,Potency,[15],inactive
same,Potency,[16],inactive
same,outcome,[17],inactive
same,Potency,[18],inactive
same,Potency,[19],inactive
same,Potency,[20],inactive
same,Potency,[21],inactive
same,Potency,[22],inactive
same,Potency,[23],inactive
same,Potency,[24],inactive
same,Potency,3D7,inactive
same,Potency,7G8,7.94 µM (active)
same,Potency,AS120,inactive
same,Potency,C2A,inactive
same,Potency,CP191,7.08 µM (active)
same,Potency,CP192,inactive
same,Potency,CP237,11.2 µM (active)
same,Potency,CP256,7.08 µM (active)
same,Potency,CP262,inactive
same,Potency,CP269,inactive
same,Potency,CP297,10.7 µM (active)
same,Potency,CP315,inactive
same,Potency,Dd2,11.2 µM (active)
same,Potency,GB4,8.49 µM (active)
same,Potency,ICS,12.6 µM (active)
same,Potency,JCK,inactive
same,Potency,PC49,inactive
same,Potency,TAB113,inactive
same,Potency,TAB165,4.47 µM (active)
same,Potency,W2,10.7 µM (active)
